Test results: PubChem BioAssay AID1159580 (chemical genetic matrix, 2015)
Several values for one entry are separate records, joined by “and”; a condition that tells them apart may be missing. Identical values can stand only once. Among all 5,500 compounds or so, about 2,000 (36%) were called active. Inconclusive results (about 18%) are left out. No stated cut-off is given here; in the data, active means normalized growth mostly below about 0.91 (no sharp cut-off); inconclusive means no clear call, values can overlap the other calls; inactive means mostly above about 0.92. This is one part of the list.

Experiment: chemical genetic growth profiling, strain panel (AID 1159580);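 further: tested at 20 µM; growth read once vehicle control cultures reached saturation at 30 °C; 1 = growth at the plate median or of vehicle wells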
Details: S. cerevisiae deletion strains, growth OD

Measured: normalized growth

CC(=O)N=c1sc(S(N)(=O)=O)nn1C
inactive: locus YAL013W, strain DEP1, stronger effect = lower value 1.01 | locus YAL021C, strain ccr4, stronger effect = lower value 1.01 | locus YAL026C, strain drs2, stronger effect = lower value 1.01 | locus YAL030W, strain snc1, stronger effect = lower value 1 | locus YBL061C, strain skt5, stronger effect = lower value 1.01 | locus YBR009C, strain hhf1, stronger effect = lower value 1 | locus YBR021W, strain FUR4, stronger effect = lower value 1.02 | locus YBR023C, strain chs3, stronger effect = lower value 1.01 | locus YBR171W, strain sec66, stronger effect = lower value 1.03 | locus YBR229C, strain ROT2, stronger effect = lower value 1.01 | locus YBR231C, strain swc5, stronger effect = lower value 1.02 | locus YBR279W, strain paf1, stronger effect = lower value 1.01 | locus YCL011C, strain gbp2, stronger effect = lower value 1.01 | locus YCL016C, strain dcc1, stronger effect = lower value 1.01 | locus YCL029C, strain bik1, stronger effect = lower value 0.995 | locus YCL061C, strain MRC1, stronger effect = lower value 1.01 | locus YCL069W, strain vba3, stronger effect = lower value 1.01 | locus YCR088W, strain abp1, stronger effect = lower value 1.01 | locus YDL005C, strain med2, stronger effect = lower value 1.01 | locus YDL035C, strain GPR1, stronger effect = lower value 1.03 | locus YDL040C, strain nat1, stronger effect = lower value 0.999 | locus YDL074C, strain BRE1, stronger effect = lower value 0.995 | locus YDL101C, strain DUN1, stronger effect = lower value 1.01 | locus YDL134C, strain PPH21, stronger effect = lower value 1.02 | locus YDL185W, strain tfp1, stronger effect = lower value 1.01 | locus YDL192W, strain arf1, stronger effect = lower value 1.01 | locus YDR001C, strain nth1, stronger effect = lower value 1 | locus YDR069C, strain doa4, stronger effect = lower value 1.01 | locus YDR101C, strain arx1, stronger effect = lower value 1 | locus YDR137W, strain rgp1, stronger effect = lower value 1.04 | locus YDR150W, strain NUM1, stronger effect = lower value 1 | locus YDR159W, strain sac3, stronger effect = lower value 0.998 | locus YDR162C, strain NBP2, stronger effect = lower value 1.02 | locus YDR195W, strain ref2 0.991 | locus YDR297W, strain sur2, stronger effect = lower value 1 | locus YDR318W, strain mcm21, stronger effect = lower value 1.02 | locus YDR334W, strain swr1, stronger effect = lower value 1.01 | locus YDR335W, strain msn5, stronger effect = lower value 1.01 | locus YDR388W, stronger effect = lower value 1.01 | locus YDR392W, strain spt3, stronger effect = lower value 1.02 | locus YDR502C, strain sam2, stronger effect = lower value 0.998 | locus YEL003W, strain gim4, stronger effect = lower value 1.01 | locus YEL037C, strain rad23, stronger effect = lower value 1 | locus YEL061C, strain CIN8 (second series), stronger effect = lower value 1.01 | locus YEL061C, strain CIN8, stronger effect = lower value 1 | locus YER015W, strain faa2, stronger effect = lower value 0.989 | locus YER016W, strain bim1, stronger effect = lower value 1.01 | locus YER110C, stronger effect = lower value 1.02 | locus YER111C, strain swi4, stronger effect = lower value 0.994 | locus YER155C, strain BEM2 (second series), stronger effect = lower value 1.02 | locus YER155C, strain BEM2, stronger effect = lower value 1 | locus YER167W, strain BCK2, stronger effect = lower value 1.02 | locus YFR010W, strain ubp6, stronger effect = lower value 1.02 | locus YGL078C, strain dbp3, stronger effect = lower value 1 | locus YGL086W, strain mad1, stronger effect = lower value 0.998 | locus YGL167C, strain pmr1, stronger effect = lower value 1.01 | locus YGL173C, strain kem1, stronger effect = lower value 1.01 | locus YGL227W, strain vid30, stronger effect = lower value 1.01 | locus YGL240W, strain doc1, stronger effect = lower value 1.03 | locus YGL248W, strain PDE1, stronger effect = lower value 0.997 | locus YGL253W, strain hxk2, stronger effect = lower value 1.02 | locus YGR135W, strain pre9, stronger effect = lower value 1.06 | locus YGR252W, strain gcn5, stronger effect = lower value 1.01 | locus YHR013C, strain ard1, stronger effect = lower value 1.03 | locus YHR027C, strain rpn1, stronger effect = lower value 1.02 | locus YHR030C, strain SLT2, stronger effect = lower value 1 and 1.06 | locus YHR079C, strain IRE1 (second series), stronger effect = lower value 1.01 | locus YHR079C, strain IRE1, stronger effect = lower value 1.06 | locus YHR094C, strain hxt1, stronger effect = lower value 1.01 | locus YHR129C, strain ARP1, stronger effect = lower value 1.02 | locus YHR142W, strain chs7, stronger effect = lower value 1.02 | locus YHR200W, strain rpn10, stronger effect = lower value 1.01 | locus YIL066C, strain RNR3, stronger effect = lower value 1 | locus YIL073C, strain SPO22, stronger effect = lower value 1.07 | locus YIL125W, strain kgd1, stronger effect = lower value 0.997 | locus YIR030C, strain dcg1, stronger effect = lower value 0.996 | locus YJL092W, strain hpr5, stronger effect = lower value 1.02 | locus YJL095W, strain BCK1 (second series), stronger effect = lower value 1.01 | locus YJL095W, strain BCK1, stronger effect = lower value 0.989 and 1.05 | locus YJL115W, strain asf1, stronger effect = lower value 1.01 | locus YJL129C, strain trk1, stronger effect = lower value 1 | locus YJL134W, strain LCB3, stronger effect = lower value 1.01 | locus YJL154C, strain vps35, stronger effect = lower value 1 | locus YJL164C, strain tpk1, stronger effect = lower value 1.01 | locus YJL166W, strain qcr8, stronger effect = lower value 0.998 | locus YJL168C, strain set2, stronger effect = lower value 1.01 | locus YJL187C, strain SWE1 (second series), stronger effect = lower value 0.984 | locus YJL187C, strain SWE1, stronger effect = lower value 1.01 | locus YJR043C, strain POL32, stronger effect = lower value 0.986 | locus YJR066W, strain TOR1, stronger effect = lower value 0.984
